Assay outcomes: PubChem BioAssay, National Center for Advancing Translational Sciences (NCATS)
D1 ag: agonists of human D1 dopamine receptor | P21728 | HEK293 T-REx D1 cells, calcium flux, agonist mode | activation, % at 2 µM | 360,000 tested, 1% active | AID 504660; further: 0% is about no effect
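Agonism was scored from calcium flux recorded over 180 s (1 read/s) after pintool compound addition, following a 10-cycle baseline. Cells were inducible force-coupled HEK293 TREx D1, plated overnight at 30 C and loaded with no-wash calcium dye.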
TRHR enhancer: allosterically enhances the human TRH receptor; enhancement, % at 2 µM; TRHR cells, fluo-8 calcium fluorescence, EC20 TRH enhancement; 360,000 tested, 0.66% active; in the data active means enhancement above about 30%; further: 0% is about no effect
Target sequence (P34981 whole entry, looked up): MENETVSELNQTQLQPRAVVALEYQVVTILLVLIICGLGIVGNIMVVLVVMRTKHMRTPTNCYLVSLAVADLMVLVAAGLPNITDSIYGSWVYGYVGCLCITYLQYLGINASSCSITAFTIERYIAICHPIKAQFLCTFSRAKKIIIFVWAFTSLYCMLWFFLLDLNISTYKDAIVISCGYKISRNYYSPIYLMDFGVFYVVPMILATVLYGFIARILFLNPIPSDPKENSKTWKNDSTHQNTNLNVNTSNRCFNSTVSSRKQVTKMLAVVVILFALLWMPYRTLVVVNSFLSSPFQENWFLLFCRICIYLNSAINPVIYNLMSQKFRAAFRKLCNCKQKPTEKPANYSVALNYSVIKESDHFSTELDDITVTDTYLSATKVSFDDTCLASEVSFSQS
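Enhancer read-out: after compound pinning and an initial kinetic agonist-mode read, an EC20 of TRH (10 nM final) was injected and fluo-8 calcium signal (Ex 480/Em 530) followed at 1 s/cycle for 100 cycles in TRHR-expressing cells.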
TRHR agonist: agonists of human TRH receptor. P34981. 360,000 tested, 0.18% active. activation, % at 2 µM. TRHR cells, calcium flux fluo-8, FDSS agonist mode. AID 493084; further: 0% is about no effect
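Steps: seed TRHR cells overnight; add fluo-8 no-wash Ca dye, RT 30 min–1.5 h; record 10 s baseline; pin-transfer compounds; monitor fluorescence 1 cycle/s for the agonist window. Calcium increases flag candidate agonists.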
D1 antagonist: blocks dopamine activation of the human D1 receptor; P21728; HEK293 TREx D1 cells, calcium flux, dopamine EC80; hits give low values; activity change, negative = inhibition, % at 10 µM; 360,000 tested, 3.2% active; AID 504652; in the data active means activity change below about -30%; further: on the % scale 0 is the no-effect control and ±100 the full control effect
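Calcium flux readout: force-coupled, inducible Hek293 Trex D1 line, cells induced overnight at 30 C with tetracycline, dye-loaded 30–90 min at RT. Antagonism scored against EC80 dopamine challenge given 180 s after compound.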
LDHA block: LDHA (human) enzyme inhibition. P00338. purified LDHA, NADH/diaphorase-resazurin fluorescence; hits give low values. activity change, % (values are at about 110 or 230 µM). 480,000 tested, 0.15% active. AID 1347041; in the data active means activity change below about -30%;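 further: plate controls were DMSO wells for no effect and wells without enzyme for full effect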
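Enzyme activity of human lactate dehydrogenase 5 (2 nM; 0.06 mM NADH, 0.2 mM pyruvate, 5 min, RT) is measured via a resazurin/diaphorase fluorescence readout of residual NADH.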
D1 potentiator: human D1 dopamine receptor positive modulation | HEK293 TREx D1 cells, calcium flux, dopamine EC20 potentiation | potentiation, % at 10 µM | 360,000 tested, 0.036% active; in the data active means potentiation above about 30%; further: 0% is about no effect
* hit, by the source's call; . = not tested or not shown; ! = not confirmed by another sample. Compounds with a hit are over-represented: about 3.6% of the library has one in this group of screens. Unless noted, no stated cut-off is given here; in the data, active means activation above about 30%; inactive means the rest.

SMILES	D1 ag	TRHR enhancer	TRHR agonist	D1 antagonist	LDHA block	D1 potentiator
COc1ccc(N2CCN(CCCNC(=O)c3cnn(-c4ccc(F)cc4)c3-n3cccc3)CC2)cc1	41*	1	-1	-17	4	-1
C/C(=C\c1ccccc1)C(=O)c1c(C)cc(C)[nH]c1=O	-3	32*	1	21	1	3
CCCCN(CC)CCNC(=O)C1CCCN(c2ncnc3onc(C)c23)C1 (stereo unspecified)	-1	-5	1	-30*	-2	1
Cc1cc(C)cc(OCCn2nnc3ccccc32)c1	5	3	1	5	-1	0
COc1cccc(-c2nc3ccccc3c(=O)n2NC(=O)c2ccc(F)cc2Cl)c1	.	.	.	.	-8	.
CC/C(=N\Nc1ccc([N+](=O)[O-])cc1)c1ccccc1	24	7	-1	-34*	-1	-10
CCOC(=O)c1cc(-c2ccccc2)nc2c(C)cc(C)cc12	.	.	.	.	2	.
COc1cccc(/C=N/NC(=O)CCn2cnc3ccccc32)c1	2	1	-1	-9	-12	2
O=C(Nc1nc(-c2ccco2)cs1)c1ccccc1Br	.	.	.	.	-7	.
CCCNC(=O)NCc1cccn1Cc1cc(C)ccc1C	.	.	.	.	-5	.
FC(F)C(F)(F)Oc1cccc(Nc2nccn3c(-c4ccc5ccccc5c4)cnc23)c1	.	.	.	.	-79*	.
COc1ccc(-c2nn(-c3ccccc3)cc2/C=N/NS(=O)(=O)c2ccccc2)cc1	2	-6	-1	4	-6	-1
COc1ccc(NC(=O)c2ccc(-n3cccn3)c([N+](=O)[O-])c2)cc1	6	-2	-1	-4	-8	-5
O=C1c2cccc3c(O)ccc(c23)C(=O)N1Cc1ccco1	272*	33*	235*	6	3	0
CCN(CC)CCNS(=O)(=O)c1ccc(C(=O)NN)cc1	3	-8	-2	-35*	-2	-6
COc1ccccc1C(=O)Nc1c(C(=O)N(CCN(C)C)Cc2ccco2)oc2ccccc12	46*!	0	2	-38*!	-5	-14
CCOc1ccc(OCc2cccc(C(=O)Nc3ccc(CN4CCCCC4)cc3)c2)cc1	38*	-2	3	-30*	-10	-9
Cc1ccc(CNC(=O)c2nnc(CS(=O)(=O)c3ccccc3)o2)cc1	7	-1	1	10	-1	6
O=C(Nc1ccc(Cc2ccncc2)cc1)c1ccc(S(=O)(=O)N2CCOCC2)cc1	16	8	2	-41*	-2	-3
CS(=O)(=O)c1ncc(Cl)c(C(=O)Nc2ccc(N3CCOCC3)cc2)n1	-3	1	-1	-35*	0	-7
O=C(CCc1c[nH]c2ccccc12)NCc1ccc(CN2CCCC2)cc1	.	.	.	.	-8	.
Cc1ccc(S(=O)(=O)c2nnn(-c3ccc(F)c(Cl)c3)c2N)cc1	76*	10	5	-23	0	2
Cc1ccc(O)c(NC(=O)CSc2n[nH]c(C)c2[N+](=O)[O-])c1	16	0	0	-34*	-3	-7
CCC(C)c1ccccc1OS(=O)(=O)c1ccc2oc(=O)ccc2c1 (stereo unspecified)	.	.	.	.	4	.
O=C(NCc1cccs1)c1ccc(N2CCCC2=O)cc1	2	-1	1	5	1	0
SMILES	D1 ag	TRHR enhancer	TRHR agonist	D1 antagonist	LDHA block	D1 potentiator
Cc1ccc(NC(=O)CN(C)S(=O)(=O)c2cccs2)cc1F	2	1	2	-37*	1	-3
COc1ccccc1NC(=O)Cn1c2ccccc2c2nc3n(c(=O)c21)CCS3	2	7	0	-44*	2	-4
Cc1c(C(=O)NCC2CCCO2)oc2ccccc12 (stereo unspecified)	0	2	0	-31*	-2	.
COc1cccc(OC)c1CN1CCCC(C(=O)c2ccccc2SC)C1 (stereo unspecified)	18	-2	0	-57*	-4	-5
COc1ccccc1NC(=S)N(Cc1cccnc1)Cc1ccccc1Cl	1	-1	0	-13	-2	-3
Cc1cc(C)n(-c2nc3c(c(=O)n(CC(N)=O)c(=O)n3C)n2CCC(C)C)n1	.	.	.	.	-21	.
COc1cc(C(=O)NCc2nc3ccccc3n2C(C)C)cc(OC)c1OC	.	.	.	.	-5	.
C=CCOc1ccc(/C(O)=C2/C(=O)C(=O)N(CCCn3ccnc3)C2c2cccs2)cc1 (stereo unspecified)	2	-2	0	-52*	2	-11
N#CCc1c(C#N)c(N)nc(NCCc2c[nH]c3ccccc23)c1C#N	.	.	.	.	2	.
Cc1ccc(NC(=O)Cn2c(=O)n(CC3CCC(C(=O)NC(C)C)CC3)c(=O)c3sccc32)cc1 (stereo unspecified)	2	-2	0	-44*	-6	-5
CC1CCc2[nH]nc(C(=O)O)c2C1 (stereo unspecified)	1	3	0	-47*	1	-9
O=C(NCCc1ccccc1)C1COc2ccccc2C1 (stereo unspecified)	3	-2	0	-7	-4	-3
COc1cc(/C=C2\SC(=S)N(NC(=O)c3cccc(O)c3)C2=O)ccc1O	110*	9	75*	8	3	-2
CCc1ccc2oc(=O)cc(CN3CCN(CC)CC3)c2c1	.	.	.	.	-5	.
CC(=O)c1[nH]c(C)c(C(=O)NCc2ccc(Cl)cc2)c1C	39*	-3	-1	2	-6	-1
CCOCCCn1c(SCC(=O)Nc2ccc(OC)cc2OC)nc2ccccc2c1=O	-2	20	0	14	-2	3
Cc1ccc(NC(=O)C2CCN(C(=O)c3ccccc3C)CC2)cc1	0	4	0	-44*	0	0
COc1cc(-c2nc3cnccn3c2Nc2ccc(C(C)C)cc2)ccc1O	34*!	-5	0	-7	-4	-1
COc1ccccc1/C=C/C=C1\Oc2c(ccc(O)c2CN2CCN(CCO)CC2)C1=O	114*	-4	25	-31*	1	0
CCCCC(=NCCc1c(C)[nH]c2ccc(OC)cc12)C1=C(O)CC(c2ccccc2)CC1=O (stereo unspecified)	6	-7	-1	-34*	-4	10
